Inconclusive results are not listed. Where a call stands in place of a potency, no number is given. A number with no mark means an inactive call. The source made the active and inactive calls. Calls come from the whole dose curve; as a rule, active = well fitted cell-killing curve with a large enough effect; inconclusive = small, poorly fitted or top-dose-only effect, or effect the other way; inactive = flat fitted curve, though single readings scatter. *1 amine or outer side, *2 acyl side, *3 side chain or, on linkers, in order; H or OH if unused. Where a SMILES comes first, the peptide text is derived from it. [ ]: non-standard residue; d: D form. X4 = CC(C)=CCc1cc(C(O)C(N[*:1])C(=O)[*:2])ccc1O
system: CAOV3; assay: Primary qHTS to identify gynecologic anti-cancer compounds using libraries of approved drugs and bioactive compounds (AID 1345084); conditions: Gynecologic cancer cell panel viability, ATPlite luminescence, 48 h; series mostly up to 57.5 µM; note: nearly all actives have a fitted effect of over 55% in size
Outline: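 Measured: luminescence after ATPlite addition (15 min, RT). Exposure: 48 h, 37 C, 5% CO2.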
Potency is the fitted concentration of half-maximal effect.

Compound	Potency	activity change, negative = cytotoxicity
Cn1nnc(-c2ccc(-c3ccc(N4C[C@H](CO)OC4=O)cc3F)cn2)n1	inactive	–
CC(=O)OC1CC2C3(C)CCC(OC(=O)CC(=O)O)C(C)(C)C3CCC2(C)C2(C)CCC(C3(C)CCC(=O)O3)C12 (stereo not drawn)	inactive	–
COc1cc(O)cc(/C=C/c2ccc(O[C@@H]3O[C@H](CO)[C@@H](O)[C@H](O)[C@H]3O)cc2)c1	inactive	–
O=S(=O)(c1ccccc1)c1cnc2c(N3CCNCC3)cccc2c1	inactive	–
CC(C)c1cc(C(=O)N2CC[C@H](NC(=O)C3CC3)C2)n[nH]1	inactive	–
CC(=O)OC1C(O)CC2(C)C(CCC(C)C23Cc2c(O)cc(CO)c(C=O)c2O3)C1(C)C (stereo not drawn)	inactive	–
COC(=O)CC(C)(O)CC(=O)OCc1ccc(O[C@@H]2O[C@H](CO)[C@@H](O)[C@H](O)[C@H]2O)cc1 (stereo partly drawn)	inactive	–
CC(Cc1cc2c(c(C(N)=O)c1)N(CCCO)CC2)NCCOc1ccccc1OCC(F)(F)F (stereo not drawn)	inactive	–
O=C1CCC=CC1(O)C(=O)OCc1ccccc1O[C@@H]1O[C@H](CO)[C@@H](O)[C@H](O)[C@H]1O (stereo partly drawn)	inactive	–
C=C1C(O)CC2C(C(=O)O)=COC(O[C@@H]3O[C@H](COC(=O)/C=C/c4ccc(O)cc4)[C@@H](O)[C@H](O)[C@H]3O)C12 (stereo partly drawn)	inactive	–
O=C(OC1C=C(CO)C2C(OC3OC(CO)C(O)C(O)C3O)OC=CC12)c1ccc(O)cc1 (stereo not drawn)	inactive	–
COC(=O)CC(O)CC(O)/C=C/c1c(C)ccc2c1C(O)CC(C)C2 (stereo not drawn)	inactive	–
COc1cc(O)c2c(c1)C1=C[C@H](O)[C@@H](O)C[C@]1(C)OC2=O	inactive	–
CC(=O)O[C@@H]1[C@H](O)[C@@H](O[C@@H]2O[C@@H](C)[C@H](O[C@@H]3OC[C@@H](O)[C@H](O[C@@H]4OC[C@@H](O)[C@H](O)[C@H]4O)[C@H]3O)[C@@H](O[C@@H]3O[C@H](CO)[C@@H](O)[C@H](O)[C@H]3O)[C@H]2O)[C@H](OC(=O)[C@]23CCC(C)(C)C[C@H]2C2=CCC4[C@@]5(C)CC[C@H](O[C@@H]6O[C@H](C(=O)O)[C@@H](O)[C@H](O[C@@H]7OC[C@@H](O)[C@H](O)[C@H]7O)[C@H]6O[C@@H]6O[C@H](CO)[C@H](O)[C@H](O)[C@H]6O)[C@@](C)(C=O)C5CC[C@@]4(C)[C@]2(C)CC3)O[C@@H]1C (stereo partly drawn)	–	19.4% [at 6.55 µM]
C/C=C(\C)C(=O)O[C@@H]1CC2[C@@H](CC=C3C[C@@H](O[C@H]4C[C@H](OC)[C@H](O[C@H]5C[C@H](OC)[C@H](O[C@@H]6O[C@H](C)[C@@H](O[C@H]7C[C@H](OC)[C@H](O[C@@H]8O[C@H](CO)[C@@H](O)[C@H](O)[C@H]8O)[C@@H](C)O7)[C@H](OC)[C@H]6O)[C@@H](C)O5)[C@@H](C)O4)CC[C@@]32C)[C@@]2(O)CC[C@H](C(C)=O)[C@@]12C (stereo partly drawn)	–	9.95% [at 6.55 µM]
C=C(CCC1=C(C)[C@H]2[C@H](CC3[C@@H]4CC=C5C[C@@H](O)C[C@@H](O)[C@]5(C)C4[C@H](O)C[C@@]32C)O1)CO[C@@H]1O[C@H](CO)[C@@H](O)[C@H](O)[C@H]1O (stereo partly drawn)	3.55 µM (active)	–
C[C@@H]1CC[C@@]2(OC1)O[C@H]1C[C@H]3[C@@H]4CC=C5C[C@@H](O)CC[C@]5(C)[C@H]4CC[C@]3(C)[C@H]1[C@@H]2C	inactive	–

Compound	Potency	activity change, negative = cytotoxicity
CC(C)(C)NS(=O)(=O)c1cncc(-c2cc(F)c3nc(N)nn3c2)c1	inactive	–
CC(C)=CCc1cc(C(O)C2NC(=O)CNC(=O)C(Cc3c[nH]c4ccccc34)NC(=O)C3CCCN3C(=O)CNC(=O)C(C(C)C)NC(=O)CNC2=O)ccc1O (stereo not drawn) (cyclo(G[X4]GVGPW); configuration not given here)	–	-21.2% [at 11.6 µM]
Cc1cc(N2CCN([C@@H]3CN[C@H](C(=O)N4CCSC4)C3)CC2)n(-c2ccccc2)n1	inactive	–
CC(=O)N1CCN(Cc2ccc([C@H](C)Nc3nccc(N4C(=O)OC[C@@H]4C(C)C)n3)cc2)CC1	inactive	–
C/C(=C\CCC(C)CCO)C(=O)OC1(C)CCC2C(C(=O)O)=COC(OC3OC(CO)C(O)C(O)C3O)C21 (stereo not drawn)	inactive	–
Cc1cc(C(N)=O)ccc1-n1c(CCC(=O)O)ccc1-c1ccc(-n2ccnc2)cc1	inactive	–
NC(=O)c1csc(C2OC(CO)C(O)C2O)n1 (stereo not drawn)	inactive	–
COc1c2c(c(CO)c3c1C(=O)OC3)OC1(C)CCC3(O)C(C)(C)OC(=O)CCC3(C)C1C2 (stereo not drawn)	inactive	–
CC1=C(C)C(=O)OC(C(C)C2CCC3C4CC=C5CC(OC6OC(COC7OC(CO)C(O)C(O)C7O)C(O)C(O)C6O)CC(O)C5(C)C4CCC23C)C1 (stereo not drawn)	inactive	–
O=C(NCc1cccc(O)c1)c1cc2cc(F)ccc2[nH]1	inactive	–
CCOc1cc(CC(=O)NC(CC(C)C)c2ccccc2N2CCCCC2)ccc1C(=O)O (stereo not drawn)	inactive	–
CC1(C)CC2C(C1)C(C)(O)C13CC1(COC3=O)C2O (stereo not drawn)	inactive	–
COC(=O)c1ccnc(-c2cc(C(=O)NCCc3ccccc3)ccn2)c1	inactive	–
COC(=O)c1cc(OC)cc(OC)c1C(=O)c1c(OC)cc2c(c1O)C1CCCC(C)(O2)O1 (stereo not drawn)	inactive	–
O=C(O)CC1CCC(c2ccc(-c3ccc4nc(C(=O)NCc5ccc(OC(F)(F)F)cc5)cn4c3)cc2)CC1 (stereo not drawn)	inactive	–
COc1cc2occc2c(O[C@@H]2O[C@H](CO)[C@@H](O)[C@H](O)[C@H]2O)c1CCC(=O)O	inactive	–
